This is part of a sample that, as a whole, favours compounds with a hit. Of some 83,000 tested, about 20% had one in any assay.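 Negative percent growth values reflect cell death: -40 means 40% of the cells present at the start died, and -100 means all died.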 A number with no mark means an inactive call. Active and inactive are the calls of the source. The calls were made as follows: active = growth percent below 10; inactive = the rest.
What was measured:
Test in all cases: NCI-60 one-dose screen, 48 h (100 = growth as untreated, 0 = no growth, -100 = all killed)
Conditions in all cases: 10 µM unless noted
[1] = system: DU-145 prostate
[2] = system: K-562 leukemia
[3] = system: MALME-3M melanoma
[4] = system: MDA-MB-231 breast
[5] = system: RXF 393 renal
[6] = system: SF-268 CNS
[7] = system: SF-295 CNS
[8] = system: SF-539 CNS
[9] = system: UACC-257 melanoma
[10] = system: M14 melanoma
[11] = system: HCT-15 colon
[12] = system: HT29 colon
[13] = system: SNB-75 CNS
[14] = system: SNB-19 CNS
[15] = system: U251 CNS
[16] = system: PC-3 prostate
[17] = system: SK-MEL-5 melanoma
[18] = system: UACC-62 melanoma
[19] = system: LOX IMVI melanoma
[20] = system: SK-MEL-28 melanoma

Row | Compound | growth [1] | growth [2] | growth [3] | growth [4] | growth [5] | growth [6] | growth [7] | growth [8] | growth [9] | growth [10] | growth [11] | growth [12] | growth [13] | growth [14] | growth [15] | growth [16] | growth [17] | growth [18] | growth [19] | growth [20]
1 | O=c1[nH]c(-c2cccc(F)c2)cc2cc(F)ccc12 | 30.1% | 14.1% | 73% | 49.8% | 9.93% (active) | 68.4% | 8.3% (active) | -1.4% (active) | 55.3% | 20.3% | 16.7% | 6.64% (active) | 12.1% | 26.6% | 21.6% | 16.3% | 42.2% | 36.4% | 43.3% | 61.7%
2 | COc1cc(-c2csc(NC(=O)Nc3cc(Cl)cc(Cl)c3)n2)cc(OC)c1OC | -15.6% (active) | 32.4% | -31.5% (active) | -14.5% (active) | 15.6% | 27.7% | -46.1% (active) | 46.4% | 56.7% | -6.33% (active) | 14.5% | 21.9% | -29.2% (active) | 9% (active) | -80.1% (active) | 10.7% | 54.5% | -62.2% (active) | 6.77% (active) | 30.6%
3 | O=c1c2ccccc2n(CC(O)CN2CCCC2)c2c(Br)cccc12 (stereo not given) | 105% | 92.9% | 125% | 129% | 98.9% | 94.8% | 106% | 94.9% | 98.6% | 98.7% | 103% | 103% | 79% | 84.7% | 98.8% | 95.9% | 96.8% | 119% | 96.6% | 96.9%
4 | COc1ccccc1C(=O)/C=C/c1cc2cccc(OC)c2[nH]c1=O | 16.5% | 5.33% (active) | -0.686% (active) | -0.926% (active) | -43.5% (active) | 2.36% (active) | 14.1% | -10% (active) | 33.6% | 9.63% (active) | -12.5% (active) | -39.1% (active) | 34.3% | -4.63% (active) | -55.7% (active) | 31.1% | -39.2% (active) | -29.1% (active) | -63.5% (active) | 2.94% (active)
5 | O=C(O)c1cc(N=Nc2ccc(-c3ccc(N=Nc4c(S(=O)(=O)O)cc5ccc(Nc6ccccc6)cc5c4O)cc3)cc2)ccc1O | 109% | 91.3% | 86% | 98% | 112% | 93.1% | 99.7% | 108% | 107% | 106% | 100% | 99.9% | 85.2% | 102% | 103% | 96.4% | 106% | 93.7% | 95.6% | 107%
6 | N#Cc1ccc(Oc2ccc3ccc(=O)oc3c2)cc1 | 107% | 79% | 126% | 98.5% | 81.8% | 105% | 112% | 101% | 114% | 92% | 98% | 114% | 97.2% | 89.3% | 91.7% | 94.5% | 103% | 88.3% | 93.4% | 107%
7 | CCN1CCN(c2ccc(NC(=O)Nc3nc4ccc(-c5ccccc5OC)cc4s3)cc2)CC1 | -84.4% (active) | -67.4% (active) | -80.3% (active) | -74% (active) | -74.2% (active) | -59.4% (active) | -79.9% (active) | -82.6% (active) | -71.9% (active) | -70.1% (active) | -83.2% (active) | -92% (active) | -19.8% (active) | -82.8% (active) | -87% (active) | -83.8% (active) | -98.8% (active) | -85.3% (active) | -86.4% (active) | -79.3% (active)
8 | COc1ccc(-c2nnc(N3CCN(C(=O)CN4CCN(c5ccc(OC)cc5)CC4)CC3)nc2-c2ccc(OC)cc2)cc1 | -16.3% (active) | -56.7% (active) | -72.7% (active) | 8.6% (active) | -34.8% (active) | -32.4% (active) | -60.6% (active) | 32% | -8.52% (active) | -17.3% (active) | -40.9% (active) | 4.12% (active) | 65.7% | 96.1% | 4.4% (active) | -96.4% (active) | -50.2% (active) | -48.2% (active) | -63.3% (active) | -84.1% (active)
